# Measurements: PubChem BioAssay (NCATS)
# Results filed as inconclusive are left out. A call without a number means that no potency is given here. Unmarked numbers belong to inactive results. Activity calls are given as the source filed them. The call rests on the fitted dose curve; in most records, active means well fitted inhibition curve with a large enough effect; inconclusive means small, poorly fitted or top-dose-only effect; inactive means flat fitted curve, though single readings scatter.
# How the values were obtained:
# [1] = qHTS profiling for inhibitors of Plasmodium falciparum proliferation (AID 504749); further: nearly all actives have a fitted effect of over 60% in size; settings: P. falciparum in erythrocytes, SYBR Green DNA, 72 h
# Outline: (§1)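 Infected RBCs, 0.3% parasitemia/2.5% Hct final; cpd 72 h, 37 C, 5% CO2; lysis buffer with saponin/triton/SYBR Green I, o/n RT dark; FI 485/535; norm. to artemisinin (0.29 uM) and DMSO.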
# [2] = test system: 3D7; assay: as above; settings: P. falciparum in erythrocytes, SYBR Green DNA, 72 h; series mostly up to 28.7 µM
# Outline: as §1
# [3] = test system: 7G8; assay: as above; settings: P. falciparum in erythrocytes, SYBR Green DNA, 72 h; series mostly up to 28.7 µM
# Outline: as §1
# [4] = test system: AA1029; assay: as above; settings: P. falciparum in erythrocytes, SYBR Green DNA, 72 h; series mostly up to 28.7 µM
# Outline: as §1
# [5] = at 12.8 µM (top of the series), parasite line A
# [6] = at 12.8 µM (top of the series), parasite line B
# [7] = at 28.7 µM (top of the series), parasite line A
# [8] = at 28.7 µM (top of the series), parasite line B
# Potency means the concentration at half of the fitted maximal effect.
Structure (SMILES),"activity, negative = inhibition [1, 5]","activity, negative = inhibition [1, 6]",Potency [2],Potency [3],Potency [4],"activity, negative = inhibition [1, 7]","activity, negative = inhibition [1, 8]"
C#CCN(C)Cc1ccccc1,7.21%,-0.897%,inactive,inactive,inactive,,
NCC(=O)CCC(=O)O,,,inactive,inactive,inactive,2.38%,-2.04%
O=C(Oc1ccccc1C(=O)O)c1ccccc1O,,,inactive,inactive,inactive,0.597%,10.5%
Oc1cn2c(n1)Nc1ccc(Cl)c(Cl)c1C2,,,inactive,inactive,inactive,7.35%,-8.41%
C[C@@H]1CN(c2c(F)c(F)c3c(=O)c(C(=O)O)cn(C4CC4)c3c2F)C[C@H](C)N1,,,inactive,inactive,inactive,9.49%,3.41%
CCCCc1ncc(/C=C(\Cc2cccs2)C(=O)O)n1Cc1ccc(C(=O)O)cc1,,,inactive,inactive,inactive,6.94%,4.94%
O=C1c2c(O)cccc2Cc2cccc(O)c21,,,inactive,inactive,inactive,14.6%,-4.21%
CC1(C)OC(=O)NC1=O,,,inactive,inactive,inactive,17.2%,21.8%
COc1ccc2c(c1)C(=O)N(CCc1ccc(S(=O)(=O)NC(=O)NC3CCCCC3)cc1)C(=O)C2(C)C,4.32%,-5.51%,inactive,inactive,inactive,,
Cc1cc(O)cc2c1O[C@](C)(CCC[C@H](C)CCC[C@H](C)CCCC(C)C)CC2,,,inactive,inactive,inactive,-4.03%,-6.42%
Cc1ncc(COP(=O)(O)O)c(C=O)c1O,,,inactive,inactive,inactive,-4.1%,3.77%
CCCCN1CCCC[C@H]1C(=O)Nc1c(C)cccc1C,,,inactive,inactive,inactive,5.7%,17.3%
CCCCC(CC)COC(=O)c1ccccc1O (centres undefined),,,inactive,inactive,inactive,5.45%,-0.719%
Nc1nc2c(ncn2CCC(CO)CO)c(=O)[nH]1,,,inactive,inactive,inactive,3.65%,-4.23%
CCCCN(CCCC)CCCOC(=O)c1ccc(N)cc1,-10.5%,3.88%,inactive,inactive,inactive,,
NC(=O)NC(=O)Cc1ccccc1,,,inactive,inactive,inactive,2.68%,-4.74%
CN1CCC[C@@H]1Cc1c[nH]c2ccc(CCS(=O)(=O)c3ccccc3)cc12,,,inactive,6.31 µM (active),,-0.0666%,-10.1%
CCOc1ccc2ccccc2c1C(=O)N[C@@H]1C(=O)N2[C@@H]1SC(C)(C)[C@@H]2C(=O)O,11.5%,-19.5%,inactive,inactive,inactive,,
C[C@H](N)[C@H](O)c1cccc(O)c1,4.05%,-0.641%,inactive,inactive,inactive,,
CCC(=O)Nc1ccc(O)cc1,,,inactive,inactive,inactive,11.9%,-3.83%
Nc1ccc(S(=O)(=O)Nc2nccs2)cc1,,,inactive,inactive,inactive,1.04%,-2.23%
NC(CSCC(=O)O)C(=O)O (centres undefined),,,inactive,inactive,inactive,-7.77%,-0.351%
N[C@@H](CSCCCO)C(=O)O,,,inactive,inactive,inactive,-6.32%,-2.52%
CCCCCCCCCCCCCCCCCCOCC(O)CO (centres undefined),,,inactive,inactive,inactive,11.2%,11.4%
O=c1[nH]c(=O)c2[nH]c(=O)[nH]c2[nH]1,,,inactive,inactive,inactive,-3.55%,2.26%
CC(C)(C)C(=O)NCCCC(=O)O,,,inactive,inactive,inactive,13.3%,-4.47%
O=c1cc(CO)occ1O,,,inactive,inactive,inactive,1.47%,-0.837%
CCCCCCCCCCCCOS(=O)(=O)O,,,inactive,inactive,inactive,2.98%,-1.46%
CCOC(=O)c1ccc(O)cc1,,,inactive,inactive,inactive,6.51%,-7.49%
